Source: PubChem
Hits are enriched below; roughly 3.8% of the tested compounds scored in any of these assays.
HSP90 refold inh = HSP90 inhibitors, primary screen, cell lysate, luminescence | inhibition, % at 5.6 µM | Rabbit reticulocyte lysate, luciferase refolding luminescence, 3 h | AID 1789, 2009 | 0.91% of 290,000 active | Heat shock protein HSP 90 (rabbit reticulocyte lysate; luciferase refolding);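 active = inhibition above the screen-wide mean plus 3 SD, computed separately per campaign, cut at about 16% in these data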;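 note: 0% = DMSO wells and 100% = 60 µM geldanamycin wells; inhibitors lower the luminescence because luciferase stays unfolded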
HSF-1 act = HSF-1 activators, primary screen, NIH3T3-HGL cells, MG132 stress, luminescence, single point; NIH3T3-HGL HSF-1 luciferase reporter, 8 h; 100% = twice DMSO control signal; AID 504408, 2011; 1.7% of 300,000 active; activation, % at 9 µM;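 active = mean replicate activation of at least 50% with a set share of replicates each reaching 50%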;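 note: 0% = median of the neutral control wells and 100% = twice that signal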
HSF1 inh = HSF1 inhibitors in luciferase reporter cells, primary screen, cell-based, NIH3T3, luminescence | 0.77% of 300,000 active | activity change, negative = inhibition, % at 7.5 µM (by protocol) | AID 2098, 2009 | NIH3T3-HGL HSE-luciferase, MG132-induced, luminescence 8 h; stronger effect = lower value;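 active = more than half of replicate wells show activity change below -50%, luminescence cut by over half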;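 note: luciferase reports HSF-1 transcriptional activity via heat shock element; 0% = median of DMSO wells and -100% = zero luminescence signal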
NALP1 inh = NALP1 inflammasome inhibitors in reconstituted yeast, colorimetric, S. cerevisiae, triplicate retest; 0.61% of 280,000 active; inhibition, % at 10 µM; S. cerevisiae NALP1/ASC/caspase-1 growth, X-gal OD620, 72 h; in the data active = inhibition mostly above about 24%, no sharp cut-off; inactive = mostly below about 32%
Hsp70 activator = Hsp70 transcriptional activators, primary screen, cell-based, HeLa, Hsp70 promoter luciferase, luminescence, 10 µM; HeLa Hsp70 promoter luciferase reporter; scaled: vehicle 0, proteasome-inhibitor control 100%; activation, % at 10 µM; 0.04% of 200,000 active; AID 1203, 2008;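 active = activation above the mean across all tested compounds plus 3 SD, cutoff set per campaign, cut at about 5.5% in these data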;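 note: 100% = MG132 at 30 µM as the positive control and 0% = DMSO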
pCIP destab = p/CIP-EGFP fusion destabilizers, primary screen, fluorescence, F442A cells. decrease of EGFP signal, % at 10 µM. 0.01% of 290,000 active. 16 h. Q05BA5;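 active = EGFP signal decrease of at least 30% at 10 µM or well 3 SD below plate mean, unless failing retest; inactive = the rest, including hits failing retest or dose response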
Target sequence (Q05BA5 1-1403): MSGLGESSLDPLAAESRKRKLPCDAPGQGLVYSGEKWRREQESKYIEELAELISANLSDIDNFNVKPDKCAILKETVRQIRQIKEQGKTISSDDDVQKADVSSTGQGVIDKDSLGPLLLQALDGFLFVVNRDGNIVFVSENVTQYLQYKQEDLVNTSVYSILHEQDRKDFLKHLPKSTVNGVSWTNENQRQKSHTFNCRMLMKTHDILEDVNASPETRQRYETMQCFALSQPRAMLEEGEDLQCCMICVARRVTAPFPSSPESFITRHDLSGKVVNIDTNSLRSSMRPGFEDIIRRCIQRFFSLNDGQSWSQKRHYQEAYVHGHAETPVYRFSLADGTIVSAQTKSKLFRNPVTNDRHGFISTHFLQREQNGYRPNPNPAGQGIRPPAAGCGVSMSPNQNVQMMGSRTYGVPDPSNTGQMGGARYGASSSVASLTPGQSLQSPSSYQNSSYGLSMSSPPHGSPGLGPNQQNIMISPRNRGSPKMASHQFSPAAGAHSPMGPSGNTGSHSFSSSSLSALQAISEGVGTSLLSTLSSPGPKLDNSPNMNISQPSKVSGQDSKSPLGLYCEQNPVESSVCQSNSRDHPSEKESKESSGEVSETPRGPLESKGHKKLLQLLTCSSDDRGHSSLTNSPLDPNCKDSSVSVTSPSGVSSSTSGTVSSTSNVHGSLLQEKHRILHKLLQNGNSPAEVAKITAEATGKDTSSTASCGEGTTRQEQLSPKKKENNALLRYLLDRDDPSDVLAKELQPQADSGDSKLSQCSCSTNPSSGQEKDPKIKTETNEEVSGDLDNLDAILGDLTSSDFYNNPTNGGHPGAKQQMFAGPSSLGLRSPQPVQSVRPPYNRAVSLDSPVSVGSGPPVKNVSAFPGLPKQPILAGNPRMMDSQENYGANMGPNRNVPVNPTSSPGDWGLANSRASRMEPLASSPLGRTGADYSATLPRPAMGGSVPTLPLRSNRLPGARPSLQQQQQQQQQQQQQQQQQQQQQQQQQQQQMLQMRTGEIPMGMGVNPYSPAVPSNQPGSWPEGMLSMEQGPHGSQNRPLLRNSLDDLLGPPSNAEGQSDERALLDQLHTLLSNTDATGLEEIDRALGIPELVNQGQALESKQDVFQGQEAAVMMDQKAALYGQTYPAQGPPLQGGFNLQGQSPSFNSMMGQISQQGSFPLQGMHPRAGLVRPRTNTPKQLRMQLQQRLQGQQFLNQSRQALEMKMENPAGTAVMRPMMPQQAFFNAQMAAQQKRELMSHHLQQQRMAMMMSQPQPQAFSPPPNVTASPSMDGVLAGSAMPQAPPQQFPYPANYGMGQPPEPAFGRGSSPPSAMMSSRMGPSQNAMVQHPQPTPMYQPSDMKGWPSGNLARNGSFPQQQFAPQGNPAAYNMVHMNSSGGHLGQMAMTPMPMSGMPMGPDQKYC
* marks the source's active call; other numbers are inactive results; · = not tested or not shown.

SMILES	HSP90 refold inh	HSF-1 act	HSF1 inh	NALP1 inh	Hsp70 activator	pCIP destab
CCC1Oc2ccc(C)cc2N(CC(=O)NCC2CCCO2)C1=O (stereo not drawn)	-1	-4	-10	-18	·	-13
Cc1cccc(NC(=O)C2CC(=O)n3cnnc3S2)c1 (stereo not drawn)	3	-13	-10	40*	0	-8
CCc1cccc(NC(=O)Nc2cccs2)c1	-1	133*	73	17	1	-7
Cc1ccc(/C=C/C(=O)O)cc1S(=O)(=O)N1CCc2ccccc21	-2	-1	-2	16	·	5
OCCNc1ncnc2ccc(Br)cc12	0	-15	-16	-4	0	1
Nc1cc(N)nc(SCC(=O)Nc2ccc(Br)cc2Cl)n1	·	62*	44	-8	·	-17
COc1cccc(N2CC(C(=O)Nc3nnc(SCC(=O)NCc4ccco4)s3)CC2=O)c1 (stereo not drawn)	-5	0	-7	11	·	-7
O=C(CCN1C(=O)/C(=C\c2ccccc2Cl)SC1=S)N1CCN(c2ccccc2)CC1	-2	-18	3	29*	0	-6
COc1cc(NS(=O)(=O)c2ccc(NC(=O)/C=C/C(=O)O)cc2)nc(OC)n1	0	-75	-72*	11	·	30
COc1ccccc1N1C(=O)S/C(=C\c2cc(C)n(C)c2C)C1=O	4	54*	10	18	0	-6
Cc1sc(/C=C2\C(=O)ON=C2c2ccccc2)cc1Br	-1	23	5	7	0	8
CN(c1ccccc1)c1ccc(/C=C/[N+](=O)[O-])cc1	1	198*	164	94	0	-7
Cc1cc(C(=O)CSc2nnnn2C)c(C)n1Cc1ccco1	3	49	19	7	·	-16
O=C(N/N=C/c1sc(N2CCCCC2)nc1-c1cccs1)C1CC1	0	22	8	31*	0	-3
C=C(C)Cn1c(CN(C)Cc2ccccc2)nc2c1c(=O)n(C)c(=O)n2C	-1	-6	-4	4	·	-10
COCCn1c(SCC(=O)Nc2ccc(S(=O)(=O)N(C)C)cc2)nc2ccccc21	3	21	3	38*	0	1
Cc1onc(-c2ccccc2)c1C(=O)N=C(N)c1ccc(C(F)(F)F)cc1	3	82*	40	2	·	1
c1ccc(CCSc2nccn2-c2ccccc2)cc1	0	58*	36	9	0	-19
O=C1OC(N2C(=O)CC[C@H]2C(=O)Nc2cccc(F)c2)c2ccccc21 (stereo partly drawn)	-4	15	-4	21	·	-1
CCC(=O)Nc1cccc(-c2ccc(N3CCN(C)CC3)nn2)c1	11	17	22	12	·	-7
CCCC(=O)N1CCCC(C(=O)c2cccc(OC(C)C)c2)C1 (stereo not drawn)	3	37	21	·	·	·
O=C(CC1C(=O)NCCN1Cc1ccc(F)c(F)c1)NCCn1cccn1 (stereo not drawn)	2	-17	-5	20	0	-8
CCn1c(SCC(=O)c2ccc(Cl)cc2)nnc1C(C)C	0	145*	148	-9	0	-2
c1ccc(-c2nc(CSc3n[nH]c(-c4cccs4)n3)cs2)cc1	-1	60*	14	16	0	2
COc1ccccc1C(=O)Nc1ccc(N2CCN(S(C)(=O)=O)CC2)cc1	0	78*	43	9	0	-8
SMILES	HSP90 refold inh	HSF-1 act	HSF1 inh	NALP1 inh	Hsp70 activator	pCIP destab
CCCCCCCCCCOC(=O)Cn1c(COc2ccccc2OC)[n+](C)c2ccccc21	14	19	6	37*	·	-11
CCOC(=O)/C(C#N)=C/c1cc(C)n(-c2ccc(C)cc2)c1C	13	-13	-5	-1	0	-6
CCc1nnc(NC(=O)C2Cc3ccccc3CN2S(=O)(=O)c2cccs2)s1 (stereo not drawn)	-4	84*	43	12	0	-7
Cc1ccc(Nc2c(-c3ccco3)nc3ccccn23)cc1	0	43	23	25	0	-12
Cc1ccc(N/N=C(\C#N)C(=O)c2ccsc2)cc1	3	3	-7	-2	·	-13
CCOc1ccc(OCc2ccc(C(=O)NC(C)(C)C)o2)cc1	5	-2	-8	17	·	-19
CC(=O)Nc1ccc(SCC(=O)N2CCN(S(=O)(=O)c3ccccc3)CC2)cc1	-3	-65	-57*	13	·	9
COc1ccccc1OCc1cc(-c2ccccc2)no1	-1	53*	28	2	0	-11
COc1ccc(N2C(=O)CC(NNc3ncc(Cl)cc3Cl)C2=O)cc1 (stereo not drawn)	7	-70	-60*	-11	0	5
CCCc1cc(=O)oc2cc(OCC(=O)N3C[C@H]4C[C@@H](C3)c3cccc(=O)n3C4)c(Cl)cc12	-6	57*	36	1	·	0
CN(C)CCNc1c2c(nc3nnnn13)CCCC2	1	0	3	2	0	4
COCC(C)NS(=O)(=O)c1ccc(C(=O)NCCCn2ccc3ccccc32)cc1 (stereo not drawn)	-1	46	11	1	·	10
O=C(Cn1c(=O)oc2ccccc21)Nc1n[nH]c(=S)s1	-3	6	3	1	·	6
CCc1cccc(CC)c1NC(=O)c1cccc(S(=O)(=O)N2CCN(C)CC2)c1	-6	-9	-2	10	·	-10
CCN1CCN(C(=O)c2nn(C)c3c2CS(=O)(=O)c2ccccc2-3)CC1	-8	1	-5	20	·	-4
Cc1ccc(-c2nc3ccccn3c2C=O)cc1	1	-15	-1	5	1	9
O=C(CC12CC3CC(CC(C3)C1)C2)Nc1ccc(C(=O)O)cc1	0	-12	-6	9	·	1
C/C(=N\NC(=O)c1ccccc1C)c1cccc([N+](=O)[O-])c1	0	-34	-17	1	0	-8
N/C(=N\OC(=O)COc1ccc(Cl)cc1Cl)c1ccccn1	13	74*	28	-9	0	-1
O=C(Nc1ccc(C(=O)N2CCOCC2)cc1)c1cnn2c(C(F)F)cc(-c3ccccc3)nc12	2	54*	13	2	0	-15
